Here are results for eight molecules from PubChem BioAssay (Tox21).

Molecules are shown by their SMILES. Where “and” joins values, the source holds several entries; their conditions need not be identical. Identical values can stand only once. Results filed as inconclusive are left out. A structure can be active in one record and inactive in another. Calls of active or inactive are those of the source. Unless noted, calls follow the shape of the dose curve; as a rule, active = well fitted curve in the direction sought with a large enough effect in the repeat runs; inconclusive = weak or mixed curves; inactive = no such curve, though single readings can be large; an effect the other way counts as inactive or inconclusive.

The nature of assay [1]: qHTS assay to identify small molecule agonists of the vitamin D receptor (VDR) signaling pathway - cell viability counter screen (AID 743224). Also: nearly all actives have a fitted effect of over 50% in size. Also: potency is read from the fitted curve at half-maximal effect. The method in brief: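 VDR-bla cell line, quantitative HTS format; 16 h compound incubation (37C, 5% CO2); ATP-based CellTiter-Glo luminescence measured in the reporter assay wells.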
Background: qHTS replaces the single test concentration by a dilution series.

Assay [2] is described as follows: qHTS assay to identify small molecule antagonists of the vitamin D receptor (VDR) signaling pathway - cell viability counter screen (AID 743225). Also: nearly all actives have a fitted effect of over 50% in size. Also: potency is read from the fitted curve at half-maximal effect. The method, boiled down: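 HEK293T VDR-bla; cpd + 1a,25-(OH)2D3 3 nM final, 16 h 37C/5% CO2; B/G FRET substrate 2 h RT; then CellTiter-Glo 30 min RT, luminescence.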
A short description of assay [3]: qHTS assay to identify small molecule agonists of the endoplasmic reticulum stress response signaling pathway - cell viability counter screen (AID 1159517; calls by dose curve; also: nearly all actives have a fitted effect of over 50% in size; also: potency is read from the fitted curve at half-maximal effect). The method, boiled down: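 Luminescence readout: CellTiter-Glo, 30 min RT, same wells as the ESRE-bla reporter read. HeLa ESRE-bla, 1,500 cells/well, o/n 37 C; cpd 5 hr 37 C/5% CO2.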
Assay [4] addresses Nuclear receptor ROR-gamma (Homo sapiens) (UniProt P51449). As to the kind of experiment: qHTS assay to identify small molecule antagonists of the retinoid-related orphan receptor gamma (ROR-gamma) signaling pathway (AID 1159521;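 also: CHO cells with doxycycline inducible ROR-gamma driving an RORE luciferase reporter; top concentration of the series differs between compounds; nearly all actives have a fitted effect of over 50% in size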). The method in brief: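 Cells were plated, rested 4 h at 37 C, exposed to compounds for 2 h, then given 1 uM final doxycycline hyclate to induce RORγ expression. After 16 h, ONE-Glo luminescence from the ROR response element reporter was measured.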

The nature of assay [5]: qHTS assay to identify small molecule agonists of the AP-1 signaling pathway - cell viability counter screen (AID 1159525; calls by dose curve; also: nearly all actives have a fitted effect of over 55% in size; also: potency is read from the fitted curve at half-maximal effect). The method, boiled down:
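ME-180 AP-1-bla, 2500 cells/well, Opti-MEM + 0.5% dialyzed FBS; overnight 37 °C; cpd 15-pt titration, 5 h 37 °C; CellTiter-Glo 30 min RT; luminescence read; normalised to TOAB and DMSO controls.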

Assay [6] in a line: qHTS assay to identify small molecule agonists of the AP-1 signaling pathway (AID 1159526; calls by dose curve).
Assay [7] addresses Retinoic acid receptor RXR-alpha (Homo sapiens) (UniProt P19793). As to the kind of experiment: qHTS assay to identify small molecule agonists of the RXR signaling pathway (AID 1159527; calls by dose curve; also: nearly all actives have a fitted effect of over 35% in size). The method in brief:
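Cells plated at 2,000/well, rested 5 hr at 37 C, pin-dosed with DMSO compound solutions, incubated 16 hr, then loaded with B/G FRET substrate for 2 hr at RT before dual-emission fluorescence reading.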

Assay [8] is described as follows: qHTS assay to identify small molecule agonists of the RXR signaling pathway - cell viability counter screen (AID 1159529). Also: nearly all actives have a fitted effect of over 50% in size. Also: potency is read from the fitted curve at half-maximal effect. The method, boiled down:
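Steps: seed RXR-alpha-UAS-bla HEK 293T cells in assay medium containing 2% charcoal-stripped FBS; incubate 5 hr; add compounds in DMSO; incubate 16 hr at 37 C; after the bla read, add CellTiter-Glo and read luminescence at 30 min.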

Assay [9] can be described thus: qHTS assay to identify small molecule antagonists of the retinoid acid receptor (RAR) signaling pathway - cell viability counter screen (AID 1159551). Also: nearly all actives have a fitted effect of over 35% in size. Also: potency is read from the fitted curve at half-maximal effect. The method in brief: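 Following overnight attachment, C3RL4 reporter cells received DMSO-dissolved compounds and then retinol (1 uM final). Six hours later at 37 C, ATP content was measured by CellTiter-Glo luminescence.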

Assay [10] in a line: qHTS assay to identify small molecule antagonists of the retinoic acid receptor (RAR) signaling pathway (AID 1159552; also: nearly all actives have a fitted effect of over 50% in size). The method in brief: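 Retinol at 1 uM final stimulated RARE-luciferase expression in C3RL4 cells exposed to test compounds for 6 hr at 37 C. Reduced luminescence, read 30 min after detection reagent, indicated pathway antagonism.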
A short description of assay [11]: qHTS assay to identify small molecule agonists of the retinoic acid receptor (RAR) signaling pathway (AID 1159553). The method, boiled down:
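Cell line C3RL4, RARE luciferase reporter. Treatment: compounds in DMSO, 6 hr, 37 C, 5% CO2, after overnight plating. Detection: luminescence, 30 min RT after reagent.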

Assay [12] can be described thus: qHTS assay to identify small molecule antagonists of the estrogen related receptor (ERR) signaling pathway from Tox21 library - cell viability counter screen (AID 1224834). Also: nearly all actives have a fitted effect of over 30% in size. Also: potency is read from the fitted curve at half-maximal effect. The method in brief: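 Viability readout (CellTiter-Fluor fluorescence, 30 min at 37 C) multiplexed with the ERR assay; cells treated 17.5 h at 37 C with compounds delivered in DMSO.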
Assay [13] can be described thus: qHTS assay to identify small molecule agonists of the endoplasmic reticulum stress response signaling pathway (AID 1159516; active = well fitted activation curve with a large enough effect in the signal ratio in the repeat runs, not every such curve was filed as active; the % refers to the signal ratio). The method, boiled down: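 ER stress element reporter (bla) in HeLa. 1,500 cells/well, overnight attachment; 5 hr compound; 2 hr RT substrate; dual-emission fluorescence.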
Assay [14] can be described thus: qHTS assay to identify small molecule antagonists of the retinoid-related orphan receptor gamma (ROR-gamma) signaling pathway - cell viability counter screen (AID 1159520). Also: nearly all actives have a fitted effect of over 50% in size. Also: potency is read from the fitted curve at half-maximal effect. The method, boiled down:
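Tet-on ROR gamma CHO cells (1,000/well) were plated 4 hr, given compounds in DMSO for 2 hr at 37 C, then induced with 1 uM final doxycycline for 16 hr. Viability was read as ATP by CellTiter-Glo luminescence after 30 min.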

In assay [15] the target is Luciferin 4-monooxygenase (Photinus pyralis) (UniProt P08659). The experiment in a line: qHTS assay to identify small molecule inhibitors of firefly luciferase (AID 1224835). Also: series mostly up to about 120 µM; nearly all actives have a fitted effect of over 25% in size. The method, boiled down: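 Quantitative HTS format; KM concentrations of both substrates. Purified P. pyralis FLuc activity quantified from luminescence images.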
Chain of Luciferin 4-monooxygenase (Photinus pyralis) (P08659 whole entry, looked up): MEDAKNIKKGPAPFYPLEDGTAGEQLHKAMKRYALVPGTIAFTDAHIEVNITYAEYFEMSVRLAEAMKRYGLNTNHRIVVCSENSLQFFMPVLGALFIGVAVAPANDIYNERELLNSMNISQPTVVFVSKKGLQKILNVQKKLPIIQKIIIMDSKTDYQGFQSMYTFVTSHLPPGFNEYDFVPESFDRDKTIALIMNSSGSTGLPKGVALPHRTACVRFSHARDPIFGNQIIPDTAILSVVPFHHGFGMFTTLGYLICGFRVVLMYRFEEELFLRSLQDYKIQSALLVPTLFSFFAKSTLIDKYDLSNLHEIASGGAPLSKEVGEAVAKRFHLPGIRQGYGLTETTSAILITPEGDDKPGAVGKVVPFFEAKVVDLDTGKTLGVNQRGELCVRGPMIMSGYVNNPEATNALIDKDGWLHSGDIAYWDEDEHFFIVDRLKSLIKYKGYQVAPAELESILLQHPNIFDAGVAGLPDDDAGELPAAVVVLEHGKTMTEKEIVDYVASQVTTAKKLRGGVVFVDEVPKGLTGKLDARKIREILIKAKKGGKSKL

Chain of Retinoic acid receptor RXR-alpha (Homo sapiens) (P19793 whole entry, looked up): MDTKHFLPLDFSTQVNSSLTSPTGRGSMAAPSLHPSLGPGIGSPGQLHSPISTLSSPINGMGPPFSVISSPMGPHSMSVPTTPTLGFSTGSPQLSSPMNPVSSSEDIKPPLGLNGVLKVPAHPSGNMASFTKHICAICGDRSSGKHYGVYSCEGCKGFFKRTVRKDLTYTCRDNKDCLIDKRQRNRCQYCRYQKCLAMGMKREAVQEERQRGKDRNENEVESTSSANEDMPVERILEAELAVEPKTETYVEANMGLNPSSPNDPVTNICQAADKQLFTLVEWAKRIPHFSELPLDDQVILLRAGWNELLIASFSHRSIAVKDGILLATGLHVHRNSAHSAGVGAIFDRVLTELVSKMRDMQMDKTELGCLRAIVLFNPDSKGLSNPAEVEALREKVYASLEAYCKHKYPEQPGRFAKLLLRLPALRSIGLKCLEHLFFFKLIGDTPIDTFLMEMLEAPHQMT

For `Cc1cccc2n[nH]nc12`, the Potency entry in assay [1], in assay [2], in assay [3], in assay [4], in assay [5] and in [6] was “inactive” in each case. In addition, the Potency result in assay [7], in assay [8], in assay [9], in [10], in [11] and in assay [12] was “inactive” throughout.

Turning to `CCCCOCCOC(=O)c1ccccc1C(=O)OCCOCCCC`, the Potency in [1] was 30.2 µM (active) and inactive; in [8], 38.1 µM (active) and inactive. Further, the Potency result in [2], in assay [3], in assay [14], in assay [4], in assay [5] and in assay [7] was “inactive” in each case. Further, the Potency result in [9], in assay [10], in assay [12] and in assay [15] was “inactive” in each case. Also, the molecule was classed as inactive in assay [13].

Take `CC1COC(=O)O1` (configuration not stated): the Potency entry in [2], in assay [3], in assay [4], in [5], in [6] and in assay [7] was “inactive” in each case. Also, the Potency result in assay [8], in assay [9], in assay [12] and in [15] was “inactive” each time. In addition, in assay [13], the result was inactive.

Take `CC[C@H]1CN2CCc3cc(OC)c(OC)cc3[C@@H]2C[C@@H]1C[C@H]1NCCc2cc(OC)c(OC)cc21`: the Potency result in assay [2], in [5], in assay [8] and in [15] was “inactive” each time. Moreover, the Potency in [3] is 6.94 µM (active) and 4.25 µM (active); in assay [12], 15.4 nM (active) and 84.1 nM (active).

In the case of `Cc1occc(=O)c1OC(=O)C(C)C`, the Potency result in assay [2], in assay [3], in assay [14], in assay [4], in [5] and in assay [6] was “inactive” in each case. Also, the Potency entry in assay [7], in assay [8], in [10], in assay [11] and in assay [12] was “inactive” throughout.

With `COc1cc(C(=S)N2CCOCC2)ccc1O`, the Potency entry in [1], in assay [2], in assay [3], in [14], in assay [4] and in [5] was “inactive” in each case. Further, the Potency entry in assay [6], in assay [7], in assay [8], in assay [10], in assay [11] and in [12] was “inactive” in each case. For the same molecule, the result in assay [13] was inactive.

Turning to `Nc1cc(Cl)c(-c2cc(Cl)c(N)cc2Cl)cc1Cl`, the Potency in assay [2] was 21.9 µM (active); in assay [3], 54.9 µM (active); in assay [14] it was 61.1 µM (active); in assay [5] it was 38.9 µM (active) and 54.9 µM (active); in assay [8] it was 17.4 µM (active); in [9], 30.6 µM (active). The Potency in assay [12] was 48.5 µM (active) and 30.6 µM (active). In addition, in [11], the Potency result is “inactive”.

`Cc1cccc([N+](=O)[O-])c1C(=O)O`: the Potency result in assay [1], in assay [2], in [3], in assay [14], in assay [5] and in [6] was “inactive” each time. The Potency entry in assay [7], in assay [8], in assay [10], in assay [11], in assay [12] and in [15] was “inactive” throughout. For the same molecule, the molecule was called inactive in assay [13].
